The source of these data is ChEMBL document CHEMBL1961873, “Compounds: GSK PKIS; Assays: Nanosyn kinase panel” (2012).

In assay [1] the target is Calcium/calmodulin-dependent protein kinase type II subunit alpha (Homo sapiens) (UniProt Q9UQM7). Conditions: at 1 µM.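 Also: reported value is a mean percent inhibition of CAMK2A.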
Assay [2] concerns the target Calcium/calmodulin-dependent protein kinase type II subunit delta (Homo sapiens) (UniProt Q13557). Conditions: at 0.1 µM.
Assay [3] has the same target. Conditions: at 1 µM.
In assay [4] the target is T1, Calcium/calmodulin-dependent protein kinase type IV (Homo sapiens) (UniProt Q16566).
T1 sequence (whole entry): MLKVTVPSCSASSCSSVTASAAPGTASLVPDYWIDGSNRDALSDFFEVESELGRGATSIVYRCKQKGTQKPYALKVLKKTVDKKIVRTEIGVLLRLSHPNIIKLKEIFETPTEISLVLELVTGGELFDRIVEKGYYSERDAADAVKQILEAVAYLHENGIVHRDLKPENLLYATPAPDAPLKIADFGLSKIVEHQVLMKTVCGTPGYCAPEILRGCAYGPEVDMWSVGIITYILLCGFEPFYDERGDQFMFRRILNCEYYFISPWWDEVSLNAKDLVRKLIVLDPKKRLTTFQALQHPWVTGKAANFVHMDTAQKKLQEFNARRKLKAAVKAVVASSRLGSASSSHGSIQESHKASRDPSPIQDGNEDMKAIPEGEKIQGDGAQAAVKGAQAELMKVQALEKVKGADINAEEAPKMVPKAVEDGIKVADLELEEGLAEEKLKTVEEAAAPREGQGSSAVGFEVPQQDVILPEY
Particulars: at 0.1 µM.

In assay [5] the target is T1, Calcium/calmodulin-dependent protein kinase type IV (Homo sapiens). Particulars: at 1 µM.
Assay [6] has as its target T2, Serine/threonine-protein kinase Chk1 (Homo sapiens) (UniProt O14757).
T2 sequence (whole entry): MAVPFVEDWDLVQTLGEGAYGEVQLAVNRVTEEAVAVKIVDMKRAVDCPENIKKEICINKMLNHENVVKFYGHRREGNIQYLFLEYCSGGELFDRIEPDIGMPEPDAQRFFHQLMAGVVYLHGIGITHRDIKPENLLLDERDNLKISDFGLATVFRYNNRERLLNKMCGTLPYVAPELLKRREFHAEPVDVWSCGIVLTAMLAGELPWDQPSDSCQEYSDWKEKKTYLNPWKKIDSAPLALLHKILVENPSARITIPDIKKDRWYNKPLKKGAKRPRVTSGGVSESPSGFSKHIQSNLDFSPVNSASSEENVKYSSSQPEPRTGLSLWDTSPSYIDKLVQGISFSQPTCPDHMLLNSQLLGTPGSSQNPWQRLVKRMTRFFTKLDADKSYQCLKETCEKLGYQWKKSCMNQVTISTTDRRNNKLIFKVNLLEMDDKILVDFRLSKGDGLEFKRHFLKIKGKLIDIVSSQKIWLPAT
Conditions: at 0.1 µM.

Assay [7] concerns the target T2, Serine/threonine-protein kinase Chk1 (Homo sapiens). Conditions: at 1 µM.
Assay [8] has as its target Serine/threonine-protein kinase Chk2 (Homo sapiens) (UniProt O96017). Conditions: at 0.1 µM.
Assay [9] shares this target. Conditions: at 1 µM.
The target in assay [10] is Death-associated protein kinase 1 (Homo sapiens) (UniProt P53355). Particulars: at 0.1 µM.
Assay [11] shares this target. Particulars: at 1 µM.
In assay [12] the target is T3, Serine/threonine-protein kinase DCLK2 (Homo sapiens) (UniProt Q8N568).
T3 sequence (whole entry): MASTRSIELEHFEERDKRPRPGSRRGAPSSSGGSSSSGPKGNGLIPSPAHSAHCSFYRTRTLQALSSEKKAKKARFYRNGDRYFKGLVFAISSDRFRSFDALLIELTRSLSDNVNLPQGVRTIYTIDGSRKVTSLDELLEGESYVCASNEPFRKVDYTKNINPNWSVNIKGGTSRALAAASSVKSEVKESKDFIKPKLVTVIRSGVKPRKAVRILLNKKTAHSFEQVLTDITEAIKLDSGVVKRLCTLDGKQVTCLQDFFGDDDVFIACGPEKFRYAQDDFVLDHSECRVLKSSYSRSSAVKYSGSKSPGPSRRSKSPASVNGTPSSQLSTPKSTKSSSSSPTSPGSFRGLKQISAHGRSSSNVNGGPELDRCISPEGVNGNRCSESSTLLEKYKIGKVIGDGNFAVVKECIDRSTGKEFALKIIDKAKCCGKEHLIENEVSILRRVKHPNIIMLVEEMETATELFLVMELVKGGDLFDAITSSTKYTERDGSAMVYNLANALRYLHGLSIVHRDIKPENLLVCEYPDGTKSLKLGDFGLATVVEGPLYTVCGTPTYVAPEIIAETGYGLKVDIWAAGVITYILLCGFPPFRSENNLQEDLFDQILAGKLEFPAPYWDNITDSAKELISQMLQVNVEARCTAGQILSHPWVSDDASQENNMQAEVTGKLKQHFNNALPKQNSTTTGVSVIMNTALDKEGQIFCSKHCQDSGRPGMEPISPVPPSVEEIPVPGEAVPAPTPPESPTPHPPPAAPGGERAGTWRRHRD
Conditions: at 0.1 µM.

Assay [13] addresses MAP kinase-activated protein kinase 2 (Homo sapiens) (UniProt P49137). Particulars: at 0.1 µM.
Assay [14] has the same target. Conditions: at 1 µM.
For assay [15], the target named is MAP kinase-activated protein kinase 3 (Homo sapiens) (UniProt Q16644). Conditions: at 0.1 µM.
Assay [16] shares this target. Conditions: at 1 µM.
The target in assay [17] is Serine/threonine-protein kinase MARK1 (Homo sapiens) (UniProt Q9P0L2). Particulars: at 0.1 µM.
For assay [18] the target is unchanged. Conditions: at 1 µM.
Assay [19] deals with MAP/microtubule affinity-regulating kinase 3 (Homo sapiens) (UniProt P27448). Particulars: at 0.1 µM.
In assay [20] the target is T3, Serine/threonine-protein kinase DCLK2 (Homo sapiens). Particulars: at 1 µM.

Chain of Calcium/calmodulin-dependent protein kinase type II subunit alpha (Homo sapiens) (Q9UQM7 whole entry): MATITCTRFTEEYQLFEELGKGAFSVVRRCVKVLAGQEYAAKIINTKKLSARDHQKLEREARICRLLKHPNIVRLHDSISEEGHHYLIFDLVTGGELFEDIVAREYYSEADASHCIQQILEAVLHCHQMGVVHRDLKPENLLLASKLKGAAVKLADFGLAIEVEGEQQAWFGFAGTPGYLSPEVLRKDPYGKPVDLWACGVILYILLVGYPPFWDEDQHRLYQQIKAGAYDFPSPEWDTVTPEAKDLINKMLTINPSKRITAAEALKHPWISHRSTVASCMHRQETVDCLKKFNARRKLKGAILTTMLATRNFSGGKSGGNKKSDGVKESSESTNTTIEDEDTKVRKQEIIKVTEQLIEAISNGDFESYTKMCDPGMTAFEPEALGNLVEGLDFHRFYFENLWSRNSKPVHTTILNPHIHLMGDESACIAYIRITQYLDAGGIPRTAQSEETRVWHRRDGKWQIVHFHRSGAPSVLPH
Chain of Death-associated protein kinase 1 (Homo sapiens) (P53355 whole entry, looked up): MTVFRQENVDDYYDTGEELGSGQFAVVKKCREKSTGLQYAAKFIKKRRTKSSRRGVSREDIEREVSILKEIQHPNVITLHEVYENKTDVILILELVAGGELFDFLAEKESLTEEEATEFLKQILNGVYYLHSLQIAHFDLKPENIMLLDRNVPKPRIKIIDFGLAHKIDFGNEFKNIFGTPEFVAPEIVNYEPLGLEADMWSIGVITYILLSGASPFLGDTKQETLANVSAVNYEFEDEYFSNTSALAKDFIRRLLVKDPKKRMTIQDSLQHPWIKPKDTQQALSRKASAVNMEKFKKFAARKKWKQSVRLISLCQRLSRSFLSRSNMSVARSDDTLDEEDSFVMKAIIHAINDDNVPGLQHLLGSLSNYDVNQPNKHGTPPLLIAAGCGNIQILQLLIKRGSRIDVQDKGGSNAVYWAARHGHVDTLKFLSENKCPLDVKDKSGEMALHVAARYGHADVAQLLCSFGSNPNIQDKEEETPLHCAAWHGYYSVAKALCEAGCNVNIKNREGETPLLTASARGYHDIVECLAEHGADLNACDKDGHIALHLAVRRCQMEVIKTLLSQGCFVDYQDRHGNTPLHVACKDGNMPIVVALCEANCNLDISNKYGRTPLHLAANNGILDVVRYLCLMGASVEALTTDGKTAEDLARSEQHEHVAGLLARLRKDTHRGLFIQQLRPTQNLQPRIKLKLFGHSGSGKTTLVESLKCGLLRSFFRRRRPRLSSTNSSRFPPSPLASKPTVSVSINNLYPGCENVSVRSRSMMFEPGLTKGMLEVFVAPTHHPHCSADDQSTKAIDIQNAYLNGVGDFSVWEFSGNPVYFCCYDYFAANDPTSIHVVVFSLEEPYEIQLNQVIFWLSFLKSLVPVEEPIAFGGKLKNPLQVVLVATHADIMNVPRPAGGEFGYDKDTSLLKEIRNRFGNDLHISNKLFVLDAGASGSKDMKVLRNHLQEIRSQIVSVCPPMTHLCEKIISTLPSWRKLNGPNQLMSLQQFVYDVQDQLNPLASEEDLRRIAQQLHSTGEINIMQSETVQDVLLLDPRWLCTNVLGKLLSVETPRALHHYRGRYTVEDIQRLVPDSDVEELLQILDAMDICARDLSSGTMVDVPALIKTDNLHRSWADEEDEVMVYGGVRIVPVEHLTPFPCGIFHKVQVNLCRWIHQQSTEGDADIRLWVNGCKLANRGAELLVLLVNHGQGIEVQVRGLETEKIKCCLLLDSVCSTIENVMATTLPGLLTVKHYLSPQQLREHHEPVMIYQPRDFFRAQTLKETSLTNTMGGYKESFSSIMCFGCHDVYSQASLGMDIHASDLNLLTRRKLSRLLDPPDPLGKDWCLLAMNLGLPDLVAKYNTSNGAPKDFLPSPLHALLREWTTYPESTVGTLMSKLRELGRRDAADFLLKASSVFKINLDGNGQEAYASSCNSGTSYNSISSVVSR
Chain of Serine/threonine-protein kinase Chk2 (Homo sapiens) (O96017 whole entry): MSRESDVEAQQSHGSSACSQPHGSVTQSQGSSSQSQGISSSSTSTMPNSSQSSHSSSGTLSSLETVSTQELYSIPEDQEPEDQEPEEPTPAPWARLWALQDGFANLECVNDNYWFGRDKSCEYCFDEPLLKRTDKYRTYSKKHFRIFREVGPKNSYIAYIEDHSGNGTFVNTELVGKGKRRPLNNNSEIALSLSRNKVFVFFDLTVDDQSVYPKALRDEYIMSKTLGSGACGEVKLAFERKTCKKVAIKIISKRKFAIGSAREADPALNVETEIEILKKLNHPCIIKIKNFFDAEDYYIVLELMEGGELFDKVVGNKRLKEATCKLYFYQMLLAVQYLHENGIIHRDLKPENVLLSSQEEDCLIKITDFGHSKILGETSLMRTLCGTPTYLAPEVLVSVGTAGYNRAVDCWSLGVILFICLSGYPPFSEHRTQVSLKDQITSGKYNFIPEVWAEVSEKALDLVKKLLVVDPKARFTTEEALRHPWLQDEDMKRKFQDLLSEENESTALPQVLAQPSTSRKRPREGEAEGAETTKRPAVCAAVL
Chain of MAP kinase-activated protein kinase 2 (Homo sapiens) (P49137 whole entry, looked up): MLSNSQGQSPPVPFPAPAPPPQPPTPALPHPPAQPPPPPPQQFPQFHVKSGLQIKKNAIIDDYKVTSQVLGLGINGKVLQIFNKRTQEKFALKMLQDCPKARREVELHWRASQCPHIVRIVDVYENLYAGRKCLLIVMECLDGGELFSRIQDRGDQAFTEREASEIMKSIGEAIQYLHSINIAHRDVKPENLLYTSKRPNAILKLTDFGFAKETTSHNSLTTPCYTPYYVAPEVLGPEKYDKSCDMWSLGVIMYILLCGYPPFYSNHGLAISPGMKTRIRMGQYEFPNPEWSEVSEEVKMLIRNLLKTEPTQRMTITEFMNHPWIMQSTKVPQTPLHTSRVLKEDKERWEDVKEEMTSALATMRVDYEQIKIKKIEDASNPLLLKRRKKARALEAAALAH
Chain of MAP/microtubule affinity-regulating kinase 3 (Homo sapiens) (P27448 whole entry, looked up): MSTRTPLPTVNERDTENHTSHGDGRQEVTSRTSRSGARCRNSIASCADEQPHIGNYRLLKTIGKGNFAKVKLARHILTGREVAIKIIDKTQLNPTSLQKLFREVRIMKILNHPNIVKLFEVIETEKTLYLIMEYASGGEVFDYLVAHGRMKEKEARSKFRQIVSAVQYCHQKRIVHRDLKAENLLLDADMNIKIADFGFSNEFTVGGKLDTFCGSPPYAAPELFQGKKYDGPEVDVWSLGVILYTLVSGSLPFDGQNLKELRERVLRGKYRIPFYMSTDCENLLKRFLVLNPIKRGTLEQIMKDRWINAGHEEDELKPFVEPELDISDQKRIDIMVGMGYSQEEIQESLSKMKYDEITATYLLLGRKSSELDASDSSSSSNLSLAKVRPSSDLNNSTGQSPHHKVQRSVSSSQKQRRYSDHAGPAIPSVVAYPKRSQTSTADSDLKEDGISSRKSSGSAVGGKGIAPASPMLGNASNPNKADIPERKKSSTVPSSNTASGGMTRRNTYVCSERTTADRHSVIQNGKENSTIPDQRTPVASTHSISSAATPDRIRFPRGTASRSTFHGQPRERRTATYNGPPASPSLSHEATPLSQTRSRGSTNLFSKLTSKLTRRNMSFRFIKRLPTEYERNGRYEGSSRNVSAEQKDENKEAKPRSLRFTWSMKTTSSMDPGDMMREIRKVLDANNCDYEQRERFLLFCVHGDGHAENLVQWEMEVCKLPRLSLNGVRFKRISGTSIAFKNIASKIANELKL
Chain of Calcium/calmodulin-dependent protein kinase type II subunit delta (Homo sapiens) (Q13557 whole entry): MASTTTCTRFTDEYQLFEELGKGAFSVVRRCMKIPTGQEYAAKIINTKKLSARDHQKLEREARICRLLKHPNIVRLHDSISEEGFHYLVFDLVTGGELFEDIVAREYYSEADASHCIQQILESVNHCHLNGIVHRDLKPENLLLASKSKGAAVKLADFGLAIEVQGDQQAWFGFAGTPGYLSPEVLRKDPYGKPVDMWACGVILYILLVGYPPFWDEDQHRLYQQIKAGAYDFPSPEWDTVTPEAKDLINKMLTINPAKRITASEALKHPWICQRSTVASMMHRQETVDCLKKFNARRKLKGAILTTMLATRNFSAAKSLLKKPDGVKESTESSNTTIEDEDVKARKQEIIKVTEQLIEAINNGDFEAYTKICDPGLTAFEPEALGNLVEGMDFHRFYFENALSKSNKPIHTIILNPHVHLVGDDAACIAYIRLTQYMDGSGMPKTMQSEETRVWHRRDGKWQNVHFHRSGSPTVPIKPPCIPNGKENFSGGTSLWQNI
Chain of MAP kinase-activated protein kinase 3 (Homo sapiens) (Q16644 whole entry, looked up): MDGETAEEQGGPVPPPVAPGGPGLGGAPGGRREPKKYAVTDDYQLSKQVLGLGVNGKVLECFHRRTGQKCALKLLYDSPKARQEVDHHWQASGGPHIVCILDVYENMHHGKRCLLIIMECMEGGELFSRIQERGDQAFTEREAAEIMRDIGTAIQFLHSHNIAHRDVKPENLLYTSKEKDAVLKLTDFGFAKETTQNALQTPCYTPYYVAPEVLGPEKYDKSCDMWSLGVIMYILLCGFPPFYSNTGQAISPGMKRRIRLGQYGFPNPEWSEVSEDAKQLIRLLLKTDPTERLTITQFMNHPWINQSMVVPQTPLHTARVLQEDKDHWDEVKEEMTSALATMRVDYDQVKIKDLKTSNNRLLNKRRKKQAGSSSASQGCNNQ

In the case of `COc1ccc(-c2nn3ncccc3c2-c2ccnc(Nc3ccc(Cl)c(C(F)(F)F)c3)n2)cc1`, the inhibition is 0.35% in assay [1]; 0.24% in [2]; -0.01% in [3]; -1.57% in assay [4]; -4.24% in assay [5]; -0.59% in assay [6]. Further, the inhibition in assay [7] was -3.23%; in [8] it was 1.35%; in assay [9] it was 2.73%; in [10], 1.96%; in assay [11] it was 2.18%; in [12], 1.74%. Besides, the inhibition is 1.23% in [13]; 0.64% in assay [14]; 4.41% in assay [15]; 17.4% in assay [16]; 2.21% in assay [17]; 2.97% in assay [18]. Further, the inhibition in [19] is -0.96%.

Turning to `COC(=O)Nc1nc2cc(Oc3cccc(NC(=O)Nc4cc(C(F)(F)F)ccc4F)c3)ccc2[nH]1`, the inhibition was 0.78% in assay [1]; 0.53% in assay [2]; 0.94% in assay [3]; 1.37% in assay [4]; 0.22% in [5]; -2.61% in assay [6]. For the same compound, the inhibition is -1.51% in [7]; -0.85% in assay [8]; 0.45% in assay [9]; 0.43% in assay [10]; -0.6% in [11]; 5.45% in assay [12]. Moreover, the inhibition in assay [20] was -0.15%; in [13] it was -0.06%; in assay [14], -0.64%; in assay [15], 0%; in assay [16] it was 1.82%; in assay [17] it was 1.21%. Besides, the inhibition in [18] was determined as 1.49%; in assay [19], 0.8%.

As for `COc1cc2ncn(-c3cc(O[C@@H](C)c4ccccc4Cl)c(C(N)=O)s3)c2cc1OC`, the inhibition is -1% in assay [1]; 2.63% in [2]; 5.01% in assay [3]; -1.47% in [4]; -3.56% in assay [5]; 9.31% in assay [6]. Moreover, the inhibition in assay [7] was 11.3%; in assay [8], 8.19%; in assay [9], 11.6%; in assay [10], 13.5%; in assay [11], 8.9%; in assay [12], -1.19%. Besides, the inhibition worked out at 3.6% in assay [20]; 5.43% in assay [13]; 5% in assay [14]; 9.03% in assay [15]; 10.9% in assay [16]; 4.26% in assay [17]. Moreover, the inhibition in assay [18] was 9.07%; in assay [19], 4.06%.

Turning to `c1cnn2ncc(-c3ccnc(Nc4ccc5c(c4)OCCO5)n3)c2c1`, the inhibition amounted to 15.3% in assay [1]; 7.61% in [2]; 35.7% in [3]; 0.39% in assay [4]; 1.89% in [5]; 0.16% in assay [6]. The inhibition in [7] was determined as 6.81%; in assay [8], 2.96%; in assay [9] it was 9.21%; in assay [10], 3.38%; in assay [11], 3.76%; in assay [12], 1.81%. Also, the inhibition in [20] came out at 1.89%; in [13], 2.05%; in [14] it was 2.24%; in assay [15], 3.74%; in assay [16], 3.81%; in assay [17], 4.18%. Besides, the inhibition in assay [18] was 24.3%; in [19] it was 5.06%.

For `COc1cc2c(cc1Nc1nc(N3CCc4ccccc43)c3cc[nH]c3n1)N(C(=O)CN(C)C)CC2`, the inhibition worked out at 4.08% in [1]; 3.43% in assay [2]; 2.99% in assay [3]; 2.17% in [4]; 3.69% in assay [5]; 0.15% in assay [6]. For the same compound, the inhibition in assay [7] is 3.74%; in assay [8], 1.34%; in [9], 7.08%; in assay [10] it was 2.95%; in [11], 5.32%; in [12], -0.1%. Also, the inhibition in assay [20] is -1.1%; in assay [13], 1.24%; in assay [14], 1.57%; in assay [15], 1.99%; in [16] it was 0.18%; in assay [17], 1.84%. Further, the inhibition is 3.15% in assay [18] and 4.35% in assay [19].

Consider `Cc1nnc(-c2ccc(C)c(-c3ccc(C(=O)Nc4cccc(C#N)c4)cc3)c2)o1`, for which the inhibition in [1] is 1.16%; in assay [2], 1.1%; in assay [3], 1.51%; in [4], -1.55%; in assay [5] it was -0.84%; in [6], 0.73%. The inhibition was 0.92% in assay [7]; 1.03% in [8]; 4.05% in [9]; 3.42% in [10]; 2.66% in assay [11]; 0.99% in assay [12]. The inhibition in assay [13] stood at 1.02%; in assay [14], 0.1%; in assay [15], 5.27%; in [16], 16.3%; in [17] it was 1.96%; in assay [18], 4.25%. In addition, the inhibition in assay [19] worked out at 2.09%.

On to `COc1ccc(-c2coc3ncnc(N)c23)cc1`, for which the inhibition in [1] is 3.94%; in assay [2], 3.92%; in [3], 5.31%; in assay [4], 1.63%; in assay [5], 1.94%; in assay [6], 9.42%. The inhibition was 12.4% in assay [7]; 7.79% in assay [8]; 8.17% in assay [9]; 10.8% in [10]; 12.9% in [11]; 0.87% in assay [12]. Moreover, the inhibition in assay [20] is -0.02%; in assay [13] it was 3.78%; in assay [14], 4.6%; in [15], 10.7%; in assay [16] it was 11.6%; in assay [17], 4.41%. Besides, the figures for the inhibition in assay [18] and in assay [19] were 3.73% and 5.6%, respectively.

As a reminder, the inhibition is the relative decrease from the control value, in per cent.
